Inconclusive results are not listed. Entries that show only a call come without a potency. The source made the active and inactive calls. Unless noted, the call rests on the fitted dose curve; in most records, active means well fitted curve in the direction sought with a large enough effect; inconclusive means small, poorly fitted or top-dose-only effect, or another doubt; inactive means no such curve, though single readings can be large; an effect the other way counts as inactive or inconclusive.

The record followed here is PubChem BioAssay (NCATS).

Test [1] has as its target Luciferin 4-monooxygenase (Photinus pyralis) (UniProt P08659). In words: Biochemical firefly luciferase enzyme assay for NPC (AID 624030). Further: nearly all actives have a fitted effect of over 70% in size. Further: potency means the concentration at half of the fitted maximal effect. In a few lines: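 Direct inhibition of firefly luciferase enzyme (10 nM final, 50 mM Tris Acetate) assessed by luminescence within 5 minutes. Percent activity scaled between DMSO and PTC124 positive control, with concentration-effect curves classified by fit quality and response.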

The target in test [2] is Voltage-gated inwardly rectifying potassium channel KCNH2 (Homo sapiens) (UniProt Q12809). In words: qHTS Assay for Small Molecule Inhibitors of the Human hERG Channel Activity (AID 588834).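 Further: lower thallium flux fluorescence means stronger hERG block; nearly all actives have a fitted effect of over 50% in size.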 Further: potency means the concentration at half of the fitted maximal effect. In a few lines:
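U2OS cells BacMam-transduced with hERG, 2000 cells/well, compound ~10 min at 37 °C before stimulation buffer. FluxOR thallium flux fluorescence read kinetically on FDSS; decrease indicates block; AC50 from Hill fits.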

The nature of test [3]: S16 Schwann cell viability assay (CellTiter-Glo assay) (AID 624031).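 Further: cellular ATP luminescence as a viability measure; nearly all actives have a fitted effect of over 70% in size.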 In a few lines: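 This viability control uses native rat S16 Schwann cells grown in DMEM plus 10% FBS. After a 24 h compound treatment at 37 °C, CellTiter-Glo luminescence reports ATP content, scaled against DMSO-treated and cell-free wells.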
Background: Cellular ATP, detected with luciferase, serves as a proxy for viable cell number.

Test [4] is described as follows: S16 Schwann cell PMP22 intronic element firefly luciferase assay (AID 624032). Further: nearly all actives have a fitted effect of over 30% in size. Further: potency means the concentration at half of the fitted maximal effect. In short, it runs like this:
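Luciferase reporter of PMP22 intronic-element expression in stably transfected S16 rat Schwann cells, read by ONE-Glo luminescence after 24 h compound exposure at 37 C. Activity scaled between DMSO (0%) and positive-control PTC124; concentration-effect curves quality-classified.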

The nature of test [5]: S16 Schwann cell PMP22 intronic element beta-lactamase assay (AID 624044; calls by dose curve; further: nearly all actives have a fitted effect of over 15% in size). In short, it runs like this: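 Rat S16 Schwann cells with beta-Lac driven by a PMP22 intronic element, compound-treated 24 h at 37 °C. LiveBLAzer FRET B/G read: 460 nm normalized to potassium clavulanate vs DMSO; 535 nm FRET as viability; concentration-effect curves classified.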
Test [6] deals with Glutaminase kidney isoform, mitochondrial (Homo sapiens) (UniProt O94925). In words: qHTS for Inhibitors of Glutaminase (GLS): LOPAC Validation (AID 624146).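 Further: glutamate product detected by oxidase and peroxidase coupled Amplex red fluorescence gain; nearly all actives have a fitted effect of over 60% in size.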 In a few lines:
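Two-point fluorescence kinetic (t0, 30 min RT) for hKGA; glutamate detected via glutamate oxidase–HRP–Amplex Red. Substrate: 1 mM L-glutamine solution; buffer 45 mM KH2PO4, pH 8.2.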
On the technique in general: qHTS replaces the single test concentration by a dilution series.

Test [7] addresses Glucagon-like peptide 1 receptor (Homo sapiens) (UniProt P43220). In words: qHTS of GLP-1 Receptor Agonists: LOPAC Validation (AID 624148).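 Further: luminescence from a luciferase reporter switched on by cAMP; higher luminescence signal means agonism.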 In a few lines: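 Agonism scored as increased luciferase luminescence driven by cAMP in HEK293 clones carrying GLP-1R. Cells settled 12 hours, received compound for 4-6 hr at 37 deg C, 5% CO2, and were read after 12 min detection reagent at RT.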

Test [8] is described as follows: qHTS of Nrf2 Activators: LOPAC Validation (AID 624149). In a few lines: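 AREc32_Fluc cells, 1000/well in OPTI-MEM with 5% FBS, grown overnight, then exposed to compounds for 24 hr at 37 deg C, 5% CO2. ARE-driven firefly luciferase read by Steady-Glo luminescence after 30 min at RT.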
Test [9] in a line: HTS Assay for Allosteric Antagonists of the Human D2 Dopamine Receptor: Hit Validation in HTRF (AID 624455).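 Further: stable D1 dopamine receptor cell line scored for blocking the D1 response.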 In a few lines:
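Hit validation in cells stably expressing the D1 dopamine receptor, run in HTRF format. Compounds were tested for their ability to inhibit the D1-mediated response.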
For orientation: TR-FRET usually uses a lanthanide donor and a delayed reading to cut background.

A short description of test [10]: Cytotoxicity counterscreen for NFkB agonists and antagonists (AID 624476).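 Further: cells exposed to compound for 48 hours.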
A short description of test [11]: qHTS Assay for Identification of Small Molecule Agonists for NFkB Signaling Pathway. (AID 624478). In a few lines:
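NFkB-bla ME-180 cells carry a beta-lactamase reporter. They received compound plus TNF alpha at 10 pM final (its EC50) for 5 h at 37 C. Reporter activity was read as 460/530 nm emission ratio after 2 h LiveBLAzer substrate loading.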

Test [12] is described as follows: qHTS Assay for Identification of Small Molecule Antagonists for NFkB Signaling Pathway. (AID 624479; calls by dose curve;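 further: pathway stimulated with TNF alpha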).
A short description of test [13]: Cell Proliferation Assay against the TMD8 Cell Line (AID 651645).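 Further: cells exposed to compound for 48 h before reading.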 The following applies: TMD8 DLBCL cell line proliferation/viability; at 46.1 µM (top of the series). In short, it runs like this:
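TMD8 cells, 500/well in RPMI with 5% FBS, dosed immediately and grown 48 h at 37 C, 5% CO2. CellTiter-Glo luminescence normalised to DMSO 100% and 9.2 uM bortezomib (final) 0%.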

Luciferin 4-monooxygenase (Photinus pyralis), sequence (P08659 whole entry, looked up): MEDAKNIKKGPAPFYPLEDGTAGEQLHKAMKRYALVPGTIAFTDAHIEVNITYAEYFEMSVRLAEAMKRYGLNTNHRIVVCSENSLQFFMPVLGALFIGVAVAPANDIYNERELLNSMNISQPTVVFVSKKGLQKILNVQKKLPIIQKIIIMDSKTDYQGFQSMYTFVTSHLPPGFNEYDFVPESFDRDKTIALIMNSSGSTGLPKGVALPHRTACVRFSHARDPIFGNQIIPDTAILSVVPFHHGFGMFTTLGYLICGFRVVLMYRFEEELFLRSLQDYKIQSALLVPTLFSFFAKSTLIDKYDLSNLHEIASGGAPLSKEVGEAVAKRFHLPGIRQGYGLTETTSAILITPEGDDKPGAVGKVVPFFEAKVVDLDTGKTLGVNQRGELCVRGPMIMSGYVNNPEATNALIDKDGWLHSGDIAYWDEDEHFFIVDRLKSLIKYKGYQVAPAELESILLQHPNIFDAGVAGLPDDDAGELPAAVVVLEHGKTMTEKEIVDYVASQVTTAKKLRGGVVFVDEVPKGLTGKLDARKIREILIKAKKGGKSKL
Voltage-gated inwardly rectifying potassium channel KCNH2 (Homo sapiens), sequence (Q12809 whole entry, looked up): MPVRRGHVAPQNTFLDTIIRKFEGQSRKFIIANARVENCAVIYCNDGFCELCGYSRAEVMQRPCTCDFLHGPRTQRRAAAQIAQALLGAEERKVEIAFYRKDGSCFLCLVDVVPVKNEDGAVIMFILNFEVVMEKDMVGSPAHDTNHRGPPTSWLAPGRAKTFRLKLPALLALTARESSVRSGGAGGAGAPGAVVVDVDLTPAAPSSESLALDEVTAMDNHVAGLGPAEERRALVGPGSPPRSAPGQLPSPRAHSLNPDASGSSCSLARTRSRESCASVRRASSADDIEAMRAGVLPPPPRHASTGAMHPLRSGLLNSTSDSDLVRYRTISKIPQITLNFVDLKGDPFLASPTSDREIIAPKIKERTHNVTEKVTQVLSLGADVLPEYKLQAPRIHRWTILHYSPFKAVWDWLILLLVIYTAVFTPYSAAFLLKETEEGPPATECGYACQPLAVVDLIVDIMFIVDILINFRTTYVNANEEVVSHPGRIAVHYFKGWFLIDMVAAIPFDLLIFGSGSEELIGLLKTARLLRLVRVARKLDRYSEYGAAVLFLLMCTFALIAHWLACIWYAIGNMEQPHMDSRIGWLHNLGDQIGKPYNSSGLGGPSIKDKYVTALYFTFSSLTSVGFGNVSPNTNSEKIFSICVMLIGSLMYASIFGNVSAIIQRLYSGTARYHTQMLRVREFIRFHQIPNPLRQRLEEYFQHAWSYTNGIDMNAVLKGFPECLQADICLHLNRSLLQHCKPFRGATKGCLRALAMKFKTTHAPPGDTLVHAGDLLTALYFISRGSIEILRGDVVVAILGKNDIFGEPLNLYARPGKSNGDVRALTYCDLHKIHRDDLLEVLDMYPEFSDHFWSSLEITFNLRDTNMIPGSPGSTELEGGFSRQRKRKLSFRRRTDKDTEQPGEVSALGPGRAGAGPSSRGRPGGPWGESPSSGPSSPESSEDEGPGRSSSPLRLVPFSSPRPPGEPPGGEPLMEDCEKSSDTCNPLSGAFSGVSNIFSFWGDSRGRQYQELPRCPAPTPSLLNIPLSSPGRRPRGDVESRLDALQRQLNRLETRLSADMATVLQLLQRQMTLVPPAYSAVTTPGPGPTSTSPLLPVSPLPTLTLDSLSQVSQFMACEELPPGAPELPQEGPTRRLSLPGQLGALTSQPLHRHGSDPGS
Glucagon-like peptide 1 receptor (Homo sapiens), sequence (P43220 whole entry, looked up): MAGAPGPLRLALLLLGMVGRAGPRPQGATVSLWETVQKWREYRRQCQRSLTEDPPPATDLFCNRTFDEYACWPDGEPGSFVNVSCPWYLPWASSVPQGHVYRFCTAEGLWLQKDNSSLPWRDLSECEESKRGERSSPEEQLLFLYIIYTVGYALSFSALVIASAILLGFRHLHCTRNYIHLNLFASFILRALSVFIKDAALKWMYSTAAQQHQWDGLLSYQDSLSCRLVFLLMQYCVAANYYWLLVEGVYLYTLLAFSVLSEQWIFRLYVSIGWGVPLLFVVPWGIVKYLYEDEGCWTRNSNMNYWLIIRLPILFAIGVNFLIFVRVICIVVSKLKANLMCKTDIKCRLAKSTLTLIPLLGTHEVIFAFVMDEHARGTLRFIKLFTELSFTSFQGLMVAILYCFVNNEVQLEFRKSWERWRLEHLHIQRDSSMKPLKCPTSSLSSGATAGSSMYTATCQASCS
Glutaminase kidney isoform, mitochondrial (Homo sapiens), sequence (O94925 whole entry, looked up, canonical isoform): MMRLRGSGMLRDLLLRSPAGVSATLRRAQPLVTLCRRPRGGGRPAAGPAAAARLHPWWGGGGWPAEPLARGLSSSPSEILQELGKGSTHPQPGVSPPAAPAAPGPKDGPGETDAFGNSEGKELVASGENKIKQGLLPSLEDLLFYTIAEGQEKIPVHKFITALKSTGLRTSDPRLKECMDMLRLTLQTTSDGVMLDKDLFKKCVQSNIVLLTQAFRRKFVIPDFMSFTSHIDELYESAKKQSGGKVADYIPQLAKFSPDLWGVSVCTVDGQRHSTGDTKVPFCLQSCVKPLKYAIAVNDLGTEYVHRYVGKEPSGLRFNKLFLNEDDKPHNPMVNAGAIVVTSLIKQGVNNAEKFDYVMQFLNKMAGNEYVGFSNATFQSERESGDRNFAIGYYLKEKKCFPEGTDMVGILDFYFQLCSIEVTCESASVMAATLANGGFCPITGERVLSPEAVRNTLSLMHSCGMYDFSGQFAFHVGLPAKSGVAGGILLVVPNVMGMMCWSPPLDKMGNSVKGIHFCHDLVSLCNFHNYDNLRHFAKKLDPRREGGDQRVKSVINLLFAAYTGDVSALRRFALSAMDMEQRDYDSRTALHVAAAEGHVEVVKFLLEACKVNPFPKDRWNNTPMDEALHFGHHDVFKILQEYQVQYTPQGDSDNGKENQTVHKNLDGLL

As for `Cc1nc2ccccc2c(=O)n1-c1ccccc1Cl`, in test [1], the Potency result is “inactive”.
Same read-out and setting: then `NC1(c2ccccc2)CCCCC1`, with “inactive”.
As to `CC(C)(C)OC(=O)c1ncn2c1[C@@H]1CCCN1C(=O)c1c(Br)cccc1-2`, the Potency result in [2], in test [1], in test [3], in [4] and in [5] was “inactive” in each case.
As to `O=C(O)CCCCCCNC1c2ccccc2CCc2ccccc21`, the Potency result in [1] is “inactive”.
`COc1ccc(C(=O)N2CCCC2=O)cc1`: the Potency entry in test [2], in test [1], in [3], in test [4] and in test [9] was “inactive” in each case. In addition, the molecule was called inactive in test [6], in test [7] and in test [8].
Regarding `Cc1nnc2n1-c1sc(CCC(=O)N3CCOCC3)cc1C(c1ccccc1Cl)=NC2`, the Potency result in [1] is “inactive”.
Still for that read-out and setting: to `CNC(C)Cc1ccc2c(c1)OCO2` (centres undefined) belongs “inactive”.
Regarding `CC1N=C(N)OC1c1ccccc1` (centres undefined), the Potency result in test [1] is “inactive”.
As for `CCC(=O)OC1(c2ccccc2)CCN(C)CC1`, the Potency entry in test [1] is “inactive”.
With `COc1ccc(CN2CCNCC2)c(OC)c1OC`, the Potency entry in test [2], in [1], in [3], in test [4] and in test [5] was “inactive” each time.
As for `CC[C@]1(O)CC[C@H]2[C@@H]3CCC4=CCCC[C@@H]4[C@H]3CC[C@@]21C`, the Potency result in [2], in [1] and in test [5] was “inactive” each time. Further, the Potency in test [4] was 9.07 µM (active).
For the molecule `CNC(C)Cc1ccccc1OC` (centres undefined), the Potency entry in test [1] is “inactive”.
On the same count and under the same terms, to `CC[C@H](O)C(C[C@H](C)N(C)C)(c1ccccc1)c1ccccc1` belongs “inactive”.
Consider `O=C(CCCN1CCC(n2c(=O)[nH]c3ccccc32)CC1)c1ccc(F)cc1`, for which the Potency in test [2] is 355 nM (active). The Potency entry in test [1], in test [3] and in test [4] was “inactive” in each case.
For the molecule `COc1ccc(OC)c(CC(C)N)c1` (centres undefined), the Potency result in test [1] is “inactive”.
For `CCCN(CCC)CCc1c[nH]c2ccccc12`, the Potency entry in [1] is “inactive”.
Regarding `c1ccc2nc(N3CCNCC3)ccc2c1`, the Potency result in test [2], in [1], in [3] and in test [4] was “inactive” each time.
For the molecule `CN(C)CCc1c[nH]c2ccc(O)cc12`, in test [1], the Potency result is “inactive”.
As for `Nc1ccc(N)cc1`, the Potency result in test [2] and in test [5] was “inactive” throughout.
Turning to `CC(Cc1ccc2c(c1)OCO2)NO` (centres undefined), the Potency result in test [1] is “inactive”.
Regarding `CCN(CC)C(C)C(=O)c1ccccc1` (centres undefined), the Potency result in test [2], in test [1], in test [3] and in test [4] was “inactive” each time.
As to `C[C@]12C=CC(=O)C=C1CC[C@@H]1[C@@H]2CC[C@@]2(C)[C@H]1CC[C@]2(C)O`, the Potency result in test [2], in test [1], in test [3], in [4] and in test [5] was “inactive” each time.
Regarding `Cc1nnc2n1-c1sc(CCc3ccc(CC(C)C)cc3)cc1C(c1ccccc1Cl)=NC2C` (centres undefined), in [1], the Potency result is “inactive”.
On to `CCN(CC)CCOC(=O)C(C)(c1ccccc1)c1ccccc1`, for which the Potency in [2] is 3550 nM (active). Besides, the Potency result in [1], in test [3], in test [4] and in test [5] was “inactive” in each case.
For `CN1C[C@@H](NS(=O)(=O)N(C)C)C[C@@H]2c3cccc4c3c(cn4C)C[C@H]21`, the Potency entry in test [2], in test [1] and in [4] was “inactive” throughout.
As for `Cc1ncc2n1-c1ccc(Cl)cc1C(c1ccccc1F)=NC2`, the Potency result in [2], in test [1] and in [3] was “inactive” in each case.
For the molecule `CC(=O)OC1(c2ccccc2)CCN(CCc2ccccc2)CC1`, the Potency result in [1] was “inactive”.
On the same count and under the same terms, to `CCCOC(=O)Cc1ccc(OCC(=O)N(CC)CC)c(OC)c1` belongs “inactive”; to `CN(C)CCc1c[nH]c2cccc(O)c12`, “inactive”; to `c1ccc(CCNc2nc(-c3ccccc3)cs2)cc1`, 1.61 µM (active).
For the molecule `CC(C)C(Br)C(=O)NC(N)=O` (centres undefined), the Potency entry in test [1] and in test [3] was “inactive” in each case.
Turning to `CCCCC1C(=O)NC(=O)N(C2CCCCC2)C1=O` (centres undefined), the Potency entry in test [1] is “inactive”.
Turning to `CC[C@H]1C[C@H]2[C@@H]3CCC4=CC(=O)CC[C@@H]4[C@H]3CC[C@]2(C)[C@H]1O`, the Potency result in test [1] is “inactive”.
For `CC(C)(O)C(Cl)(Cl)Cl`, the Potency entry in test [1], in [3] and in test [4] was “inactive” throughout.
For `OC(c1ccccc1)(c1ccccc1)C1CCNCC1`, the Potency result in test [1], in [3] and in test [4] was “inactive” throughout.
Turning to `CCN(CC)Cc1nccn1-c1ccc([N+](=O)[O-])cc1C(=O)c1ccccc1Cl`, in test [1], the Potency result was “inactive”.
In the case of `COc1cc(CC(C)N)cc2c1OCO2` (centres undefined), in [1], the Potency entry is “inactive”.
Still for that read-out and setting: then `O=C(O)Cc1ccccc1`, with “inactive”.
Consider `C[N+]1(CCC(C(N)=O)(c2ccccc2)c2ccccc2)CCCCC1`, for which the Potency result in [1], in [3] and in test [4] was “inactive” in each case.
Consider `O=C1NCN(c2ccccc2)C12CCN(CCCOc1ccc(F)cc1)CC2`, for which the Potency result in test [1] and in test [3] was “inactive” throughout.
As for `O=C(N[C@@H]1N=C(c2ccccc2F)c2cccc3c2N(CC3)C1=O)c1cc2ccccc2[nH]1`, the Potency entry in [1] was “inactive”.
Same read-out and setting: then `COc1ccc2c(C(=O)c3ccc(Cl)cc3)c(C)n(CC(=O)O)c2c1`, with “inactive”.
Consider `COc1cc(CC(C)N)c(OC)cc1Br` (centres undefined), for which, in test [1], the Potency entry is “inactive”.
Still for that read-out and setting: then `CCOC(=O)NC(C)(C)Cc1ccc(Cl)cc1`, with “inactive”.
Same read-out and setting: then `CC(CC(C#N)(c1ccccc1)c1ccccc1)N(C)C` (centres undefined), with “inactive”; and `c1ccc2c(c1)Sc1ccccc1N2CC1CN2CCC1CC2` (centres undefined), with “inactive”.
Turning to `CCc1cc(OC)c(C[C@H](C)N)cc1OC`, the Potency result in [1] is “inactive”.
On to `CN(C)CCc1c[nH]c2ccccc12`, for which the Potency entry in test [1] is “inactive”.
The same measure, in the same setting: to `Cc1ccc(O)cc1` belongs “inactive”.
Same read-out and setting: then `COc1ccc2[nH]cc(CCN(C(C)C)C(C)C)c2c1`, with “inactive”.
In the case of `NCc1cccnc1`, the Potency result in [1] and in test [3] was “inactive” each time.
On to `C[N+](C)(C)CCCCCCCCCC[N+](C)(C)C`, for which, in [1], the Potency entry was “inactive”.
With `CN1C(=O)[C@@H](NC(=O)c2cc3ccccc3[nH]2)N=C(c2ccccc2)c2ccccc21`, the Potency entry in test [1] and in test [3] was “inactive” throughout.
As to `CNC(=O)NC(O)C(Cl)(Cl)Cl` (centres undefined), the Potency entry in test [1], in test [3] and in test [4] was “inactive” in each case.
Turning to `C[C@]12CC[C@H]3[C@@H](CCC4=CC(=O)CC[C@@H]43)[C@@H]1CC[C@@H]2O`, in [1], the Potency entry was “inactive”.
For `ClC1=C(Cl)C2(Cl)C(CBr)CC1(Cl)C2(Cl)Cl` (centres undefined), the Potency entry in test [1] and in test [3] was “inactive” each time.
For the molecule `O=C(O)CNC(=O)c1ccccc1I`, the Potency result in [1] was “inactive”.
Turning to `CCN(Cc1ccc(Cl)nc1)/C(=C/[N+](=O)[O-])NC`, the Potency entry in test [1], in [3] and in test [4] was “inactive” in each case.
For `OC(O)C(Cl)(Cl)Cl`, the Potency result in test [1] and in [3] was “inactive” in each case.
Regarding `CN1C(=O)CN=C(c2ccccc2)c2cc(Cl)ccc21`, the Potency result in test [1] is “inactive”.
Regarding `CCOC(=O)NC(O)C(Cl)(Cl)Cl` (centres undefined), the Potency entry in test [1], in [3] and in test [4] was “inactive” each time.
For the molecule `C[C@H]1CNCCc2ccc(Cl)cc21`, the Potency result in [1] is “inactive”.
On to `O=C(O)c1nn(Cc2ccc(Cl)cc2Cl)c2ccccc12`, for which the result in [10], in [11] and in test [12] was inactive. The viability (% of control) in test [13] is 107%.
